Outcome and AC50 data for 33 compounds are collected here from PubChem BioAssay (EPA / NIEHS).

Active and inactive are the calls of the source. How the source made its calls: active means hit-call score of the fitted dose curve at least 0.9, where 1 is the maximum; inactive means score below 0.9.

Read-out in one test: Urokinase-type plasminogen activator receptor (uPAR), PLAUR (gene 5329)
Kind of test: BSK_BE3C_uPAR: BioMAP Diversity Plus: BE3C Assay for Urokinase-type plasminogen activator receptor (uPAR) Biomarker Activity (AID 2283039).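 On Outcome: uPAR protein level measured by ELISA on the cells; cells exposed to compound for one day before measurement.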 Conditions: primary human bronchial epithelial cells; actives raise or lower the signal. Put shortly:
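ELISA readout of uPAR on human lung primary bronchial epithelial cells, 24 h post-dosing. Bidirectional curve fit relative to DMSO vehicle baseline; gain or loss of signal both scored.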
Turning to `COc1ccccc1N`, the result was inactive.

As to `CCN(CC)C(=O)C(Cl)=C(C)OP(=O)(OC)OC`, the outcome was inactive.

For `CC(C=O)Cc1ccc2c(c1)OCO2` (centres undefined), the outcome was inactive.

For the compound `OCCN(CCO)CCO`, the outcome was inactive.

A word on the AC50: it is the midpoint of the concentration-response curve, whichever way the signal moves. With `[Cl][Sn]([c]1ccccc1)([c]1ccccc1)[c]1ccccc1`, the AC50 is 0.27 µM (active).

As for `C#CCOC(=O)/C=C(C)/C=C/CC(C)CCCC(C)C` (centres undefined), the result was inactive.

Turning to `CN(C)C(=S)S`, the outcome was inactive.

For the compound `CC(C)=CC1C(C(=O)OCc2cccc(Oc3ccccc3)c2)C1(C)C` (centres undefined), the result was inactive.

For `CCOP(=S)(OCC)OP(=S)(OCC)OCC`, the outcome was inactive.

Consider `O=S(=O)(c1ccc(Cl)cc1)c1cc(Cl)c(Cl)cc1Cl`, for which the outcome was inactive.

Regarding `Cc1cc(C)cc(C)c1`, the result was inactive.

Read-out in a further test: Interleukin-6 (IL6), IL6 (gene 3569)
Nature of the test: BSK_CASM3C_IL6: BioMAP Diversity Plus: CASM3C Assay for Interleukin-6 (IL6) Biomarker Activity for (AID 2283040). Conditions: primary human coronary artery smooth muscle cells; actives raise or lower the signal.
Turning to `Cc1ccc2nc3sc(=O)sc3nc2c1`, the outcome was inactive.

For `OC(Cc1ccccc1Cl)(Cn1cncn1)C1(Cl)CC1` (centres undefined), the outcome was inactive.

Turning to `Cc1ccccc1OP(=O)(Oc1ccccc1)Oc1ccccc1`, the outcome was inactive.

Turning to `O=[N+]([O-])c1cccc2ccccc12`, the result was inactive.

Turning to `Oc1c(Cl)cc(Cl)cc1Cl`, the outcome was inactive.

Consider `CCOC(=O)CCN(SN(C)C(=O)Oc1cccc2c1OC(C)(C)C2)C(C)C`, for which the outcome was inactive.

Regarding `OC(Cc1ccccc1Cl)(Cn1[nH]cnc1=S)C1(Cl)CC1` (centres undefined), the outcome was inactive.

As to `CCOP(=O)(OCC)SCCSCC`, the result was inactive.

`N#CCCC(Br)(C#N)CBr` (centres undefined): the AC50 is 20 µM (active).

Consider `Cc1cc(C(C)(C)c2ccc(O)c(C)c2)ccc1O`, for which the AC50 was 10 µM (active).

For `O=C(O)COc1cc(Cl)c(Cl)cc1Cl`, the result was inactive.

Turning to `O=[N+]([O-])c1ccc(Nc2ccccc2)cc1`, the result was inactive.

For `Cc1ccccc1OP(=O)(Oc1ccccc1C)Oc1ccccc1C`, the half-maximal activity concentration (AC50) was 8.58 µM (active).

Take `CCOC(=O)C(SP(=S)(OC)OC)c1ccccc1` (centres undefined): the result was inactive.

Turning to `CC(C)(C)c1cc([N+](=O)[O-])cc(C(C)(C)C)c1O`, the result was inactive.

With `CC1(C)[C@H](C(=O)O[C@H](C#N)c2cccc(Oc3ccccc3)c2)[C@@H]1/C=C(\Cl)C(F)(F)F`, the result was inactive.

`c1ccc(-c2cccc(-c3ccccc3)c2)cc1`: the result was inactive.

Regarding `Cc1ccc(OP(=O)(Oc2ccc(C)cc2C)Oc2ccc(C)cc2C)c(C)c1`, the result was inactive.

For the compound `CC(C)(C)c1ccccc1O`, the result was inactive.

For the compound `O=S(=O)(C(Cl)(Cl)Cl)C(Cl)(Cl)Cl`, the AC50 was 1.61 µM (active).

As for `C=CC(Cl)CCl` (centres undefined), the result was inactive.

In the case of `CCOP(=O)(OCC)OC(=CCl)c1ccc(Cl)cc1Cl`, the result was inactive.

Consider `COc1ccccc1N`, for which the result was inactive.

In the case of `CCN(CC)C(=O)C(Cl)=C(C)OP(=O)(OC)OC`, the result was inactive.

Regarding `CC(C=O)Cc1ccc2c(c1)OCO2` (centres undefined), the outcome was inactive.

Turning to `OCCN(CCO)CCO`, the outcome was inactive.

For `[Cl][Sn]([c]1ccccc1)([c]1ccccc1)[c]1ccccc1`, the AC50 was 0.726 µM (active).

`C#CCOC(=O)/C=C(C)/C=C/CC(C)CCCC(C)C` (centres undefined): the outcome was inactive.

For the compound `CN(C)C(=S)S`, the outcome was inactive.

Take `CC(C)=CC1C(C(=O)OCc2cccc(Oc3ccccc3)c2)C1(C)C` (centres undefined): the result was inactive.

Consider `CCOP(=S)(OCC)OP(=S)(OCC)OCC`, for which the outcome was inactive.

As for `O=S(=O)(c1ccc(Cl)cc1)c1cc(Cl)c(Cl)cc1Cl`, the result was inactive.

Take `Cc1cc(C)cc(C)c1`: the result was inactive.
